The structures appear in SMILES notation. The panel holds about 83,000 compounds, 20% with a hit somewhere; the sample as a whole holds those more often.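 Cell lines were cultured in 96-well plates, exposed to a single compound concentration, and assessed for percent growth 48 hours later.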 A number with no mark means an inactive call. The source made the active and inactive calls. The calls were made as follows: active = growth percent below 10; inactive = the rest.

For the test, the system named is MDA-MB-468 breast. Nature of the test: NCI-60 one-dose screen, 48 h (100 = growth as untreated, 0 = no growth, -100 = all killed). The note with it: 10 µM unless noted.
`CCOC(=O)c1cn2c3c(cc(F)cc3c1=O)C(CC)c1ccccc1C2` (stereo not given): the growth is 99.4%.
For `O=C1CC[C@@H](C(=O)N[C@H]2CSSC[C@@H](C(=O)N/C=C/c3ccc(O)cc3)NC(=O)[C@H](Cc3ccccc3)NC(=O)[C@@H]3CCCN3C(=O)[C@@H]3CCCN3C2=O)N1` the value was 89.5%; for `Cc1ccc(Sc2nnc(/N=C3\C(=O)Nc4ccccc43)s2)cc1`, 102%; for `COc1cc2nc(Cl)nc(Nc3cccc(C4=Nc5c(N)nc(N)nc5NC(c5ccccc5)C4)c3)c2cc1OC` (stereo not given), 96.5%.
For `COc1cc(CNC(=O)Cc2ccccc2)ccc1OCc1cn(-c2ccc(F)cc2)nn1` the value was 99.8%.
For `O=C(CSC1CCc2ccccc21)N/N=C/c1ccccc1O` (stereo not given) the value was 33.9%.
On to `CN(C)Cc1ccc(C(=O)Nc2ccc3ncnc(Nc4ccc(Oc5cccc(F)c5)c(Cl)c4)c3c2)cc1`, for which the growth is -63% (active).
For `Clc1cccc(Nc2nc(Nc3cnc4ccccc4c3)c3[nH]cnc3n2)c1` the value was 86%.
For `CCNc1cc(-c2cccc(OC(F)(F)F)c2)nc2ccc(N3CCCC3)cc12` the value was -34.9% (active).
For `NC(=S)CN1CCOCC1` the value was 104%; for `CCN1C(=O)N(CC)C2SC(N/N=C/c3ccccc3F)=NC21` (stereo not given), 40.4%.
On to `CN(C)Cc1cn(-c2ncc(-c3ccc(C(F)(F)F)cc3)c(NC3CCCCCC3)n2)nn1`, for which the growth was 82.9%.
The value for `O=C1OCc2cccc3cccc1c23` was 104%; that for `OC(c1cc2cc(Br)ccc2c2cc(Br)ccc12)C1CCCCN1` (stereo not given) was -83.1% (active).
The value for `COc1ccc(CCN(CC(=O)N(CC(N)=O)C2CCC[C@@H]2OCc2ccccc2)C(=O)CN(C(=O)CN(CCc2ccc(Cl)cc2)C(=O)CN(C(=O)CN(C)Cc2ccccc2F)[C@H](C)C2CCCCC2)[C@H](C)C2CCCCC2)cc1OC` (stereo not given in full) was 14.7%; that for `Cc1nc2c(c(=O)[nH]1)C(c1ccccc1)c1ccc3ccccc3c1O2` (stereo not given) was 22.9%.
For `O=C1/C=C/[C@@H](O)[C@@H]2C[C@@H](O)C[C@H]2/C=C/CCC[C@H](CO)O1` the value was -20.1% (active); for `CC[C@H](C)C(=O)O[C@H]1CCC=C2C=C[C@H](C)[C@H](CC[C@@H]3CC=CC(=O)O3)[C@H]21`, 85%.
Consider `c1ccc2sc(SCCCn3ccnc3)nc2c1`, for which the growth is 61.8%.
With `COC1/C=C/OC2(C)Oc3c(C)c(O)c4c(O)c(c(C=NOC(c5ccccc5)c5ccccc5)c(O)c4c3C2=O)NC(=O)/C(C)=C/C=C/C(C)C(O)C(C)C(O)C(C)C(OC(C)=O)C1C` (stereo not given), the growth is 3.6% (active).
For `COc1ccc(/C(=C\c2cc(OC)c(OC)c(OC)c2)C(=O)N2CCNCC2)cc1` the value was 94.3%; for `COc1ccc(-c2nc(-c3cc(OC)cc(OC)c3)[nH]c2-c2ccc(OC)cc2)cc1`, 31.4%; for `COc1cc(OC)c(/C=C/S(=O)(=O)Cc2ccc(OC)c(N)n2)c(OC)c1`, 13.5%.
The value for `O=C1NC(=O)C(=Cc2cn(Cc3cn(Cc4ccc(Cl)cc4Cl)nn3)c3ccccc23)C(=O)N1` was 2.08% (active).
For `Oc1c(Br)cc(Br)c2ccc(Cn3cc(-c4ccc(C(F)(F)F)cc4)nn3)nc12` the value was 30.8%; for `COc1cc(C2CC(c3cccc(Nc4ccncc4)c3)=NN2c2ccccc2)cc(OC)c1OC` (stereo not given), 25.8%.
`CCCCNCC(O)c1cc2c(Cl)cc(Cl)cc2c2cc(C(F)(F)F)ccc12` (stereo not given): the growth was -86.2% (active).
The value for `Nc1nc2ccc([C@@H]3Nc4ccc5[nH]ncc5c4[C@H]4[C@H]5CCC(C5)[C@H]43)cc2s1` was -14.4% (active); that for `CO[C@H]1C[C@@H]2CC[C@@H](C)[C@@](O)(O2)C(=O)C(=O)N2CCCC[C@H]2C(=O)O[C@H]([C@H](C)C[C@@H]2CC[C@@H](O)[C@H](OC)C2)CC(=O)[C@H](C)/C=C(\C)[C@@H](O)[C@@H](OC)C(=O)[C@H](C)C[C@H](C)\C=C/C=C/C=C/1C` was 1.57% (active).
On to `Cc1cc(C)c(-c2cc(O)c(-c3c(C)cc(C)cc3C)cc2O)c(C)c1`, for which the growth was 4.15% (active).
Regarding `Cc1ccc2cccc(Oc3ccc(Nc4ncnc5onc(-c6ccccc6)c45)cc3)c2n1`, the growth is 86.8%.
The value for `CCOC(=O)N1CCc2c(sc3nc4nc[nH]n4c(=O)c23)C1` was 112%; that for `Cn1c(C(N)=O)cc2c1-c1nc(Nc3ccccc3)ncc1CCC2` was 53.4%.
Turning to `O=C(O)C(SC(C(=O)O)c1ccccc1)c1ccccc1` (stereo not given), the growth is 106%.
The value for `CCCCCc1c(C)[nH]c(/C=C2\N=C(c3ccc[nH]3)C=C2OCc2ccccc2)c1C` was -51.6% [100 µM] (active); that for `COc1ccc(-c2c[nH]c(C(=O)O)c2-c2cc(OC)c3c(c2OC)OCO3)cc1` was 103%; that for `COc1ccc(/C(C)=N/NC(=O)c2ccc(S(C)(=O)=O)cc2)cc1OC` was 95.7%.
The value for `COc1ccc(-c2nc3ncccn3c2-c2nnc(-c3ccsc3C)o2)cc1` was 86.1%; that for `CC(C)(C)OC(=O)N1C=C/C(=C\Cn2cc(-c3ccccc3)nn2)CC1` was 26.4%; that for `O=C(OCC1CC2(Cl)C(Cl)=C(Cl)C1(Cl)C2(Cl)Cl)C1C(C(=O)OCC2CC3(Cl)C(Cl)=C(Cl)C2(Cl)C3(Cl)Cl)C2(Cl)C(Cl)=C(Cl)C1(Cl)C2(Cl)Cl` (stereo not given) was 107%.

The values are drawn from PubChem BioAssay (NCI).
